Screening data as filed in PubChem.
M1 agonist: M1 muscarinic receptor agonists, primary screen, CHO-M1 cells, Fluo-4 calcium, agonist mode; B-score at 10 µM; 3% of 64,000 active; Muscarinic acetylcholine receptor M1; Fluo-4 calcium fluorescence; active compounds read high; AID 626, 2007;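 active = fluorescence rise, raw or as B-score row- and column-corrected plate score, outside the 99.7% band of its plate's samples, either direction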
M1 antagonist: antagonists of rat M1 muscarinic receptor | Muscarinic acetylcholine receptor M1 (Rattus norvegicus), P08482 | B-score at 10 µM | AID 628, 2007 | 3.4% of 64,000 active | CHO-M1 cells, Fluo-4 calcium, ACh EC80 antagonist mode; active compounds read low;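 active = calcium fluorescence response, raw or row-and-column corrected B-score, differing from the plate sample mean either way at a set confidence level, mostly lower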
PLAP activator: PLAP enzyme activators, biochemical, luminescence, HTS; purified PLAP enzyme, luminescent substrate read-out; active compounds read high; activation fold at 20 µM; 1.2% of 96,000 active; AID 696, 2007; in the data active = activation fold above about 2
Cav32 inh: Cav3.2 calcium influx blockers – cell-based, Fluo-4 calcium fluorescence, FDSS, MLSMR library, primary screen | Cav3.2-expressing cells; active compounds read low | Voltage-dependent T-type calcium channel subunit alpha-1H (Homo sapiens), O95180 | 4% of 100,000 active | B-score at 10 µM;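 active = single-dose well whose peak fluorescence ratio is a statistical outlier from its plate by either plate-standardised score or position-corrected B-score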
Target sequence (O95180 whole entry, looked up): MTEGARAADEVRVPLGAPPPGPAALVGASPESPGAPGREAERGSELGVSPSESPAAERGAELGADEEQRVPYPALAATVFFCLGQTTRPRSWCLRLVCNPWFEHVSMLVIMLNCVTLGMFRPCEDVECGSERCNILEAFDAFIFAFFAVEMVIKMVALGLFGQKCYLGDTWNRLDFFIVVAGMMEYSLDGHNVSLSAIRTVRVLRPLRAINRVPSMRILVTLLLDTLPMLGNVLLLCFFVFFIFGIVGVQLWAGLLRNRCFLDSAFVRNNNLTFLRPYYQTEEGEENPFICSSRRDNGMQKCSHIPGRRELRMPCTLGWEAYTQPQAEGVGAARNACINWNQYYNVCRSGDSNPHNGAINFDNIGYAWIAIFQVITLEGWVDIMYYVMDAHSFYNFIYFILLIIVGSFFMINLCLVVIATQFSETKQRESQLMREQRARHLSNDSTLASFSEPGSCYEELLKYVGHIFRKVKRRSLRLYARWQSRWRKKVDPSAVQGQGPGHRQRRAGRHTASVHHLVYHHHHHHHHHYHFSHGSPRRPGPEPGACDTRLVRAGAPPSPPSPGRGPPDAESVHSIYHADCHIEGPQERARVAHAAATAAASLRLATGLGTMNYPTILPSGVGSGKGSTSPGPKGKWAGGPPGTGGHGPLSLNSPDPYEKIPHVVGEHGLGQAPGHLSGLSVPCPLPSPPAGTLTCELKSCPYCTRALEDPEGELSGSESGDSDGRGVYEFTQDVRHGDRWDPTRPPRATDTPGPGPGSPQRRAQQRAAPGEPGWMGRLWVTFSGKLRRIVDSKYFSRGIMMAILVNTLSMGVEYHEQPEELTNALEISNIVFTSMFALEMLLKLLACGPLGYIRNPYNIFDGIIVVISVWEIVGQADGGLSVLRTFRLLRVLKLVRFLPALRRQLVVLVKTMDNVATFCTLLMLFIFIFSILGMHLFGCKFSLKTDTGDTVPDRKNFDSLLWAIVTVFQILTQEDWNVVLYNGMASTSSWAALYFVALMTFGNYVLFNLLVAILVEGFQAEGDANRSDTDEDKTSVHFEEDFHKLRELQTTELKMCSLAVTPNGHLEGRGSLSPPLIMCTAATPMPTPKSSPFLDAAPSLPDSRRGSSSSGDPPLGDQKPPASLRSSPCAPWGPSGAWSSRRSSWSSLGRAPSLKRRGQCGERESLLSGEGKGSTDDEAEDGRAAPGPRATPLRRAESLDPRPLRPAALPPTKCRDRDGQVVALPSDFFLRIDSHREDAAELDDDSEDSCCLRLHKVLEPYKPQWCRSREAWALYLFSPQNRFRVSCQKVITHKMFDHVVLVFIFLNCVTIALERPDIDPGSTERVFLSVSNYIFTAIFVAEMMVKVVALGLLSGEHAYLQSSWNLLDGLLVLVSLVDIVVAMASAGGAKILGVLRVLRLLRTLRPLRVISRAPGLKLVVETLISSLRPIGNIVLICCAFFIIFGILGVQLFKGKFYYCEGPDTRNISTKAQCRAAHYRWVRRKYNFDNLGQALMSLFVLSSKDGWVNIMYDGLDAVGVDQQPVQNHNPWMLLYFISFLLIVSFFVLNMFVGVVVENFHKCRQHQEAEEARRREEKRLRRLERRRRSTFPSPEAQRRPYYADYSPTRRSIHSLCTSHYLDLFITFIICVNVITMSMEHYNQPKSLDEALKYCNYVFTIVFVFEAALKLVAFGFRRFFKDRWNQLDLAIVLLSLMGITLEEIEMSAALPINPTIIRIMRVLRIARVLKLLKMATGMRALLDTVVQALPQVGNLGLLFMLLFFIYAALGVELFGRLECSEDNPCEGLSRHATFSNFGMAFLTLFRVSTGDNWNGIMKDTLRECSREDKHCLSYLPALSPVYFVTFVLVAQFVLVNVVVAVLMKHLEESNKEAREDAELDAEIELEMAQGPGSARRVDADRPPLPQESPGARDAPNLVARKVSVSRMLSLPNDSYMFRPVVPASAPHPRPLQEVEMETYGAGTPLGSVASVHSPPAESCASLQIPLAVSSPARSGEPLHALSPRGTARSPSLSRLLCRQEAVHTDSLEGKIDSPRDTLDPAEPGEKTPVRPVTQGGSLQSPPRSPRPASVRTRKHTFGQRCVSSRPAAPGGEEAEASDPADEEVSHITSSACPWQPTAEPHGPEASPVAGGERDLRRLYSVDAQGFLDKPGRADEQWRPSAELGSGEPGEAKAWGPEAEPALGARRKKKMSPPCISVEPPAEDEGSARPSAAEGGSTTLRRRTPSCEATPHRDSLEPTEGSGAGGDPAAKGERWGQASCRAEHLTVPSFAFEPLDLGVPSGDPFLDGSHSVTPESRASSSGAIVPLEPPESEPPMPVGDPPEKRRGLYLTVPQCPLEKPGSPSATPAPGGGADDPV
Starred values were filed as active, the others as inactive; / = no result given. Most compounds without a hit are left out; they make up all but 7.6% or so of the library.

SMILES	M1 agonist	M1 antagonist	PLAP activator	Cav32 inh
Cc1c(N2C(=O)c3ccc(Br)cc3C2=O)c(=O)n(-c2ccccc2)n1C	/	/	1.2	-4.4*
CCOC(=O)C1CCCN(C(=O)c2cc3ncc(Br)cn3n2)C1 (centres undefined)	0.26	/	0.9	0.56
O=C(c1cc2sccc2n1Cc1ccccc1)N1CCN(c2nc3ccccc3s2)CC1	/	/	1.2	-7.1*
Cc1nc(CS(=O)c2ccc(Cl)cc2)cc(NCc2ccc(Cl)cc2Cl)n1 (centres undefined)	/	/	1.4	-5.8*
CCCNC(=O)NC(=O)COC(=O)c1ccc(OC)c(S(=O)(=O)N2CCCc3ccccc32)c1	0.0046	-0.0045	1.4	-7.5*
[N-]=[N+]=CC(=O)c1ccnc(C(=O)C=[N+]=[N-])c1	-0.38	1.6*	0.9	-0.91
COc1ccc(Cl)cc1NC(=O)CSc1nnc(Cc2cccn2C)n1-c1ccc(F)cc1	0.61	0.1	1.4	-6*
CCN(CC)S(=O)(=O)c1ccc(C(=O)NCc2nnc(SCC(=O)OC)n2C)cc1	0.22	-0.58	1.2	-3.8*
CCN(CC)S(=O)(=O)c1cc([N+](=O)[O-])ccc1NNC(=O)Nc1ccccc1OC	/	/	0.9	-9.1*
O=c1c(-c2nnc(SCc3ccc(Cl)c(Cl)c3)o2)cccn1Cc1ccccc1	/	/	0.7	-0.15
O=C(CN1CCC(C(O)(c2ccccc2)c2ccccc2)CC1)Nc1ccccc1	/	/	1.4	-2.4*
O=c1[nH]c2ccccc2n1Cc1ccccc1	/	/	1	-0.95
CCOc1ccccc1C1C(C#N)=C(N)SC(N)=C1C#N	-0.074	0.24	1.1	/
N#CC(C(=O)NC1CC1)c1nc2ccccc2nc1N1CCN(C/C=C/c2ccccc2)CC1 (centres undefined)	5.5	0.26	1.4	-11*
Cc1cccc(C)c1NC(=O)CSc1nnc([C@@H]2CCCN2C(=O)OC(C)(C)C)o1	-0.25	0.065	1.2	0.04
CN1/C(=C\C=Nc2ccc3ccccc3c2)C(C)(C)c2ccccc21	/	/	1.1	-9.4*
CCOC(=O)C1CCCN(C(=O)c2cc3c(-c4cccc(OC)c4)nn(C)c3s2)C1 (centres undefined)	0.5	-1.2	1.3	-4.2*
CC(C)(C)c1csc(NC(=O)Cn2c(=O)oc3ccccc32)n1	-1.2	-1.4	0.9	-10*
CCn1c(=O)c2cc(C(=O)N3CCN(C(=O)c4ccco4)CC3)sc2c2ccccc21	5.2*	-1.4	/	0.38
COC(=O)C(NC(=O)COc1ccccc1)(Nc1nc2c(s1)CCCC2)C(F)(F)F (centres undefined)	/	/	/	-6.3*
CCc1cc(C(=O)NNC(=S)NCC2CCCO2)cs1 (centres undefined)	/	/	2.2*	0.42
Cc1ccc(CNC(=O)Cn2cccc2C(=O)c2ccccc2)cc1	/	/	0.9	-4.9*
O=C1N/C(=N\N=C\c2cccnc2)SC1Cc1ccc(SC(F)F)cc1 (centres undefined)	/	/	2.1*	-0.52
O=C(N[C@@H](c1ccccc1)[C@H](O)c1ccccc1)[C@@H]1CCCN1C(=O)OCc1ccccc1	/	/	/	0.9
CCOC(=O)Cc1csc(NC(=O)c2cccc(N3C(=O)CCC3=O)c2)n1	-0.4	0.45	0.9	0.011
SMILES	M1 agonist	M1 antagonist	PLAP activator	Cav32 inh
O=[N+]([O-])c1ccc2c(c1)C(N1CCOCC1)/C(=C/COc1ccc(Cl)cc1Cl)O2 (centres undefined)	/	/	1.3	-3.6*
CC1CCN(CCC(=O)Nc2ccc(Br)cc2)CC1	-0.031	-0.17	/	0.67
Cc1ccc(SCC(=O)N2c3ccccc3Sc3ccccc32)cc1	/	/	1.1	-5.8*
CCCCCCN(C(=O)CCCCCN1C(=O)NC(c2ccccc2)C(C(=O)OCc2ccccc2)=C1C)C(C(=O)NCCCC)c1ccc(OCC(=O)OC)c(C(=O)OC)c1 (centres undefined)	/	/	/	-1.8
Cc1ccccc1Cn1ccc(NC(=O)CCSc2nc(-c3ccco3)cc(C(F)(F)F)n2)n1	0.83	0.05	0.9	/
CC1=C(C(=O)Nc2ccccc2)C(c2sccc2C)n2nnnc2N1 (centres undefined)	/	/	0.9	-1.5
C=C(C)c1cccc(C(C)(C)NC(=O)Nc2ccc3[nH]c(=O)[nH]c3c2)c1	0.42	0.023	1.1	-1.2
Cc1ccc(-c2csc3nnc(SCC(=O)NCc4ccc5c(c4)OCO5)n23)cc1	8.7*	-0.25	0.8	-2.3
O=C(c1cccc(C(F)(F)F)c1)N1CCOC12CCN(c1ncc(C(F)(F)F)cc1Cl)CC2	/	/	0.9	-2.1
CCc1ccc(N(C(=O)c2csnn2)C(C(=O)NC(C)(C)C)c2ccncc2)cc1 (centres undefined)	/	/	1.1	0.37
CCOC(=O)N1CCN(C(=O)c2ccc3c(=O)n(Cc4ccccc4OC)c(=S)[nH]c3c2)CC1	/	/	1.4	-1.2
O=C(Nc1cccc(Cl)c1)N1CCN2C(=O)c3ccccc3C12c1ccccc1 (centres undefined)	/	/	1.2	-6.6*
CCCn1c(SCC(=O)N2CCN(c3ccccc3)CC2)nc2ccccc2c1=O	0.91	1.9*	0.9	-6.2*
CN1CCN(c2ccc(Cl)cc2NC(=O)c2ccc(S(=O)(=O)N(C)C)cc2)CC1	/	/	1.7	-1.1
COC(=O)c1ccc(Nc2cc(C)nc3ncnn23)cc1	0.51	0.34	2.2*	0.027
COc1ccc(OC)c(S(=O)(=O)Nc2cc(Cl)cc(Cl)c2)c1	-0.46	-0.71	/	-2.5
CC(=O)Nc1ccc(Oc2cc(C#N)c(C#N)cc2N2CCOCC2)cc1	/	/	0.9	-1.1
Cc1cc(Nc2cc(C(=O)O)ccc2C)n2ncnc2n1	0.38	0.44	1	0.022
COc1cccc(Cn2cnc3c(NS(=O)(=O)c4cccc(Cl)c4Cl)c(C)c(C)cc32)c1	/	/	1.5	-5.4*
CCOc1cc(C)c(Cl)cc1S(=O)(=O)NCc1ccc2c(c1)OCO2	0.17	-0.0011	1.1	/
CC(=O)N(Cc1c(C)nn(-c2ccccc2)c1Cl)c1ccc(Cl)cc1	/	/	1.3	-8.3*
COC(=O)c1sccc1NC(=O)CSc1ccccc1NS(=O)(=O)c1ccc(Cl)cc1	/	/	1.3	-6*
CC1(C)Cc2c(sc3c2c2ncnn2c2nnc(SCC(=O)NCc4ccco4)n32)CO1	0.42	-1.2	1	2.6
c1ccc(Nc2nc(-c3cccs3)cs2)nc1	0.079	-0.00082	/	-5*
CCOc1ccccc1OCCCCCc1c(C)n[nH]c1C	0.13	-1.8	1.5	-3.6*
SMILES	M1 agonist	M1 antagonist	PLAP activator	Cav32 inh
Cc1cc(NC(=O)c2cncc(Br)c2)n(-c2ccccn2)n1	-0.43	-0.53	0.8	/
O=C(NC1CC2CCCC(C1)N2C(=O)Nc1ccc(Cl)c(C(F)(F)F)c1)C1CC1 (centres undefined)	/	/	1	-5.7*
CCN(CC)CCN(Cc1cc2cc(C)ccc2[nH]c1=O)C(=O)Nc1ccccc1OC	/	/	1.5	0.15
O=c1cc(CO)oc(CN2CCN(c3cccc(C(F)(F)F)c3)CC2)c1O	/	/	2.2*	1.1
CCCSc1nc(C)cc(C)c1C(N)=O	/	/	1	-0.67
CCCOC(=O)c1ccc(Oc2c(-c3ccc(OC)cc3O)n[nH]c2C)cc1	-0.19	1.6	1.1	-1.3
Cc1cc2cc(C=O)c(Cl)nc2cc1C	/	/	0.9	-5.9*
